Source: PubChem BioAssay
gsp antag = antagonists of gsp mutant (McCune-Albright syndrome); 340,000 compounds, 0.4% hits; gsp-mutant cells, cAMP HTRF, 30 min; Potency, µM (doses to about 76.9 µM), for inactives: at the highest dose activity change, negative = inhibition, usual class: inhibitors; AID 624288; calls by dose curve; cell line not stated here;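 further: intracellular cAMP measured with PDE inhibitor Ro 20-1724 present during compound exposure; potency means the concentration at half of the fitted maximal effect; on the % scale 0 is the no-effect control and ±100 the full control effect; nearly all actives have a fitted effect of over 65% in size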
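HTRF cAMP read-out (cAMP-d2 plus anti-cAMP antibody-K in lysis buffer, 30 min RT). Before lysis, cells are exposed to compounds with […] for 30 min at 37C in DPBS containing Ca/Mg, BSA and Tween 20.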
IL-2 act = activators of IL-2; IL-2 activation reporter assay, cell-based qHTS; stimulated with anti-CD3/CD4/CD28 beads; in transgenic mouse T cells; activation, % (series mostly up to about 46 µM); 360,000 compounds, 0.065% hits; in the data active means activation above about 50%; inconclusive means mostly about 30% to 49%; further: 0% is about no effect
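First, unstimulated transgenic mouse T cells were exposed to compound for 60 min. Next, anti-CD3/anti-CD4-coated beads with anti-CD28 were added. Finally, after 18 h at 37 degrees C, EGFP and DsRed were imaged.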
mIDH1 inhibitor = inhibitors of human mutant IDH1 R132H; IDH1-R132H enzyme, NADPH consumption, diaphorase/resazurin fluorescence; 390,000 compounds, 0.093% hits; O75874; Potency, µM (series often up to 76.6 µM), without a hit: at the top dose activity change, negative = inhibition, usual class: inhibitors; further: potency means the concentration at half of the fitted maximal effect; on the % scale 0 is the no-effect control and ±100 the full control effect; nearly all actives have a fitted effect of over 65% in size
Target sequence (O75874 whole entry R132H, stated change not applied): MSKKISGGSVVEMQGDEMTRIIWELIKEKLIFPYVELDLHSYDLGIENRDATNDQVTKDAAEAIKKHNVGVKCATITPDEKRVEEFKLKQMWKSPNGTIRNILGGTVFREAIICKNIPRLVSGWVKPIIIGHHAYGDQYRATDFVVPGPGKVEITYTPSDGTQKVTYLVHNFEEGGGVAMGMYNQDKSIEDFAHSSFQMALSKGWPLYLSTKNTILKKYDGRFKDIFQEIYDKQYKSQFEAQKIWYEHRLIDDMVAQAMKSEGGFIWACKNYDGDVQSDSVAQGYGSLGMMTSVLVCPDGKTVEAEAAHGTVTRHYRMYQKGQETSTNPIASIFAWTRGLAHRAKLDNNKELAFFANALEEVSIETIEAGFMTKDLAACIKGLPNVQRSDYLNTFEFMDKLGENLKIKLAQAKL
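IDH1-R132H (0.5 ug/mL dispensed) in pH 7.5 Tris buffer was preincubated 30 min with compound, then given a substrate mix of 0.016 mM NADPH and 2 mM alpha-KG for 80 min at room temperature; remaining NADPH was read by diaphorase/resazurin fluorescence.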
BRCA1 expr up = BRCA1 expression activation | MCF7-BRCA1-FFLuc reporter, luminescence, 48 h; response scale: scaled: vehicle 0%, 10 µM genistein 100% | Potency, µM (titrated, usually from 46.1 µM), for the others: at the highest dose activation, actives largely listed as activators | 380,000 compounds, 1.1% hits; further: potency means the concentration at half of the fitted maximal effect; nearly all actives have a fitted effect of over 80% in size
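Reporter cells (MCF7, BRCA1 promoter-firefly luciferase) received library compounds across a concentration series for 48 h. End-point luminescence was measured and concentration-effect curves derived after normalization.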
gsp agonist = agonists of gsp mutant (McCune-Albright syndrome) | gsp mutant cells, cAMP HTRF, 30 min | Potency, µM (top dose mostly 76.9 µM), inactives show top-dose activation (cAMP increase), usual class: activators | 340,000 compounds, 0.13% hits | AID 624287; active means well fitted activation curve with a large enough effect; inconclusive means small, poorly fitted or top-dose-only effect, or another doubt; inactive means no such curve, though single readings can be large or run the other way; cell line not stated here;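 further: phosphodiesterase inhibitor Ro 20-1724 added with compounds to block cAMP breakdown; potency means the concentration at half of the fitted maximal effect; nearly all actives have a fitted effect of over 60% in size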
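Cells in DMEM/10% FBS with G418 were pretreated with compounds in DMSO plus […] (300 uM stock) for 30 min at 37C. cAMP was measured by HTRF (cAMP-d2 plus anti-cAMP antibody-K) after 30 min at room temperature.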
Numbers without * were called inactive; ? = inconclusive; . = no result shown; [ ] = remark or other dose. This is a sample that favours compounds with a hit; in the whole collection about 1.5% have one here. Unless noted, the call rests on the fitted dose curve; in most records, active means well fitted curve in the direction sought with a large enough effect; inconclusive means small, poorly fitted or top-dose-only effect, or another doubt; inactive means no such curve, though single readings can be large; an effect the other way counts as inactive or inconclusive.

SMILES | gsp antag | IL-2 act | mIDH1 inhibitor | BRCA1 expr up | gsp agonist
CCc1cnc2c(c1SCC(=O)NCc1ccccc1)c(=O)n(C)c(=O)n2C | . | . | 0% | . | .
COc1cccc(NC(=O)CC(=O)c2ccc([N+](=O)[O-])cc2)c1 | -15% | 0 | -6% | 11µM* | -13%
N/C(=N\OC(=O)c1ccc2c(c1)OCO2)c1cccnc1 | 9% | -5 | 3% | 10µM* | 4%
COc1ccccc1CNC(=O)CCc1ccccc1 | 5% | -3 | 7% | 22% | -8%
CCc1ccc(NC(=O)c2ccc3nc(N)sc3c2)cc1 | 15% | -2 | 7% | 11µM* | 13%
Cc1ccc(S(=O)(=O)Nc2ccccc2-c2ccccc2NS(=O)(=O)c2ccc(C)cc2)cc1 | 40µM* | 0 | -2% | -55% | -3%
Oc1ccc2ccccc2c1/C=N/Nc1nnc(-c2ncc[nH]2)c2ccccc12 | 7% | 56* | 0% | -100% | 44%
O=[N+]([O-])c1ccc(O/N=[N+](\[O-])N2CCN(c3ncccn3)CC2)c([N+](=O)[O-])c1 | . | . | . | 0% | .
CSc1ccc(CCNC(=O)CCc2nnc3ccc(N4CCOCC4)nn23)cc1 | 2% | -2 | -2% | 1% | 16µM*
Cn1cc(S(=O)(=O)N2CCCCCC2)cc1C(=O)N1CCN(c2ccc(Cl)cc2)CC1 | . | . | 17% | -12% | .
O=C(Nc1ccc(Cl)cc1)OCc1cncs1 | -8% | 0 | 0% | 11µM* | 7%
CCOc1ccc(N=C(/C(C(=O)C(=O)N2CCOCC2)=C(/O)c2ccccc2)c2ccccc2)cc1 | -8% | 0 | 3% | 11µM* | 10%
COc1cccc(CNC(=O)CSc2nc3ccccc3nc2Cc2ccc(C)cc2)c1OC | . | . | -4% | 0% | .
COc1cccc(-n2nnc3c(=O)n(CC(=O)NCC4CCCO4)cnc32)c1 (configuration not stated) | 21% | -3 | 3% | -7% | 11µM*
Cc1cccc(NC(=O)c2cc(-c3cc(C)ccc3O)n[nH]2)c1 | 4% | -2 | 0% | 1.6µM* | -29%[15.4 µM]
CC(=O)CCC1CC(c2ccc(Cl)cc2)=NO1 (configuration not stated) | 3% | 0 | -4% | ? | .
COc1cc(OC)c(/C=C/c2c3ccccc3cc[n+]2C)c(OC)c1 | . | . | . | -62% | .
CCc1ccc(NC(=O)C2CCN(c3nn4c(=O)cc(C)nc4s3)CC2)cc1 | . | . | -14% | -26% | .
C(=C\c1ccnc2ccccc12)/c1cc2c3c(c1)CCCN3CCC2 | . | . | . | -39% | .
O=Nc1c(-c2c(O)[nH]c3cc(Br)ccc23)[nH]c2ccccc12 | 20µM* | 0 | 11% | -61% | .
O=C(CSc1nnc2ccc(-c3ccccn3)nn12)NCC1CCCO1 (configuration not stated) | -10% | -2 | -16% | 5% | 7.9µM*
O=C(O)c1ccc(Nc2nc3c(s2)CCCC3)cc1 | -15% | 0 | 11% | ? | 10µM*
CCCCCCOc1ccc(/C(N)=N/O)cc1 | 8% | 1 | 13% | 7.1µM* | ?
COCCn1c(C)cc(C(=O)COC(=O)c2cncc(Br)c2)c1C | 2% | 0 | -12% | ? | 12%
O=C1NC(=S)NC1=Cc1ccccc1O | -6% | 3 | 0% | 9% | ?
SMILES | gsp antag | IL-2 act | mIDH1 inhibitor | BRCA1 expr up | gsp agonist
COc1cc2c(NC3CCN(C)CC3)nc(N3CCCCC3)nc2cc1OCCCN(C)C | . | . | . | -69% | .
Cc1ccc(-c2nc3ccc([N+](=O)[O-])cc3[nH]2)cc1 | ? | -3 | 20% | ? | 18%
c1ccc(-c2cn(CC3CCCCC3)nn2)cc1 | -8% | 0 | 7% | 5.6µM* | .
CNc1ccc(/C=C2\C=Cc3ccccc32)cc1I | . | . | . | -23% | .
O=C(Nc1cc(S(=O)(=O)N2CCOCC2)ccc1O)c1ccc(S(=O)(=O)N2CCCCC2)cc1 | 8.9µM* | -1 | -9% | 0% | -7%
O=C(CSc1ccccn1)Nc1ccc2c(c1)C(=O)c1ccccc1C2=O | -19% | 0 | 8% | ? | -9%
O=S(=O)(c1ccc(N=C2NN=C(c3cc(F)ccc3F)CS2)cc1)N1CCOCC1 | -3% | 0 | 26µM* | -20% | -35%
Cc1cc(C)n(-c2nnc(Cl)c3ccccc23)n1 | -17% | -1 | 20% | -22% | -44%
CC(C)=C1C2CCC1C(C(=O)Nc1sc(C)c(-c3ccc(C(C)C)cc3)c1C(N)=O)C2C(=O)O (configuration not stated) | 32µM* | 0 | 0% | -101% | 0%
CC1=C/C(=C\c2ccc(N(C)C)cc2)c2ccccc21 | . | . | . | -17% | .
CC1C(=O)N(Cc2ccccc2F)c2ccccc2N1C(=O)c1c(F)cccc1F (configuration not stated) | ? | -5 | 8% | -24% | -19%
